# Measured values published in PubChem BioAssay (NCATS).
# Results filed as inconclusive are left out. Entries that show only a call come without a potency. Calls of active or inactive are those of the source. The call rests on the fitted dose curve; in most records, active means well fitted inhibition curve with a large enough effect; inconclusive means small, poorly fitted or top-dose-only effect; inactive means flat fitted curve, though single readings scatter.
# Biological target: Glutathione peroxidase 1 (Homo sapiens) (UniProt P07203)
# Sequence (P07203 whole entry, looked up): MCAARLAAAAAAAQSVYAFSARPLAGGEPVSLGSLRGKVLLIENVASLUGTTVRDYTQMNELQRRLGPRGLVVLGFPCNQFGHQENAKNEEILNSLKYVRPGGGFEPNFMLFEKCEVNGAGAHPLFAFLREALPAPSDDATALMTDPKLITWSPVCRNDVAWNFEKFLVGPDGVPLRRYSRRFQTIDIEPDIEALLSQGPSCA
# Assay: Primary qHTS Assay for Inhibitors of Recombinant Selenoprotein Glutathione Peroxidase 1 (GPX1) (AID 1845191); further: nearly all actives have a fitted effect of over 65% in size
# Conditions: recombinant GPX1, GR-coupled NADPH fluorescence, 15 min; series mostly up to 48.8 µM
# Method in brief: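 GR-coupled readout: NADPH consumption tracked by fluorescence, ex 340/em 450 nm, at t=0 and after 15 min at RT. Final mix 10 nM GPX1, 1 mM GSH, 0.5 mM CHP, 0.5 mM NADPH, 100 nM GR, 0.01% BSA, following 30 min enzyme–compound preincubation.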
# Potency means the concentration at half of the fitted maximal effect.
row,Compound,Potency
1,NC(N)=NC(=O)Cc1c(Cl)cccc1Cl,inactive
2,CNCCC(Oc1ccccc1OC)c1ccccc1 (centres undefined),inactive
3,C[C@]12CCC(=O)C=C1CC[C@@H]1[C@@H]2CC[C@@]2(C)[C@H]1CC[C@]2(O)C(=O)CO,inactive
4,CCc1c(C)[nH]c2c1C(=O)C(CN1CCOCC1)CC2 (centres undefined),inactive
5,CNCCCN1c2ccccc2CCc2ccccc21,inactive
6,OC(CCN1CCCCC1)(c1ccccc1)C1CCCCC1 (centres undefined),inactive
7,CN1CCN(C2=Nc3ccccc3Oc3ccc(Cl)cc32)CC1,inactive
8,Cc1nnc(SCC2=C(C(=O)O)N3C(=O)[C@@H](NC(=O)Cn4cnnn4)[C@H]3SC2)s1,20.2 µM (active)
9,CCN(CC)CCOCCOC(=O)C1(c2ccccc2)CCCC1,inactive
10,CC(C)(C)NCC(O)c1cc(O)cc(O)c1 (centres undefined),inactive
11,Cc1nc2ccccn2c(=O)c1CCN1CCC(C(=O)c2ccc(F)cc2)CC1,inactive
12,COc1ccc2c(c1OC)C(=O)O[C@@H]2[C@H]1c2c(cc3c(c2OC)OCO3)CCN1C,inactive
13,COCCCC/C(=N\OCCN)c1ccc(C(F)(F)F)cc1,inactive
14,O=C(CCCN1CCC(O)(c2cccc(C(F)(F)F)c2)CC1)c1ccc(F)cc1,inactive
15,CCN(CC)CCCN(c1ccccc1)C1Cc2ccccc2C1,inactive
16,O=C(O)CN(CCN(CC(=O)O)CC(=O)O)CCN(CC(=O)O)CC(=O)O,inactive
17,CN1CCN(CC(=O)N2c3ccccc3C(=O)Nc3cccnc32)CC1,inactive
18,c1cc(CN2CCCCC2)cc(OCCCNc2nc3ccccc3s2)c1,inactive
19,CN(C)CC/C=C1\c2ccccc2COc2ccccc21,inactive
20,CCc1cccc(N(C)C(N)=Nc2cccc3ccccc23)c1,inactive
21,CN1C[C@H](C(=O)N[C@]2(C)O[C@@]3(O)[C@@H]4CCCN4C(=O)[C@H](Cc4ccccc4)N3C2=O)C[C@@H]2c3cccc4[nH]cc(c34)C[C@H]21,inactive
22,COC(=O)C1=C(C)NC(C)=C(C(=O)OC(C)(C)CN(C)CCC(c2ccccc2)c2ccccc2)C1c1cccc([N+](=O)[O-])c1 (centres undefined),inactive
23,Fc1ccc(C(c2ccc(F)cc2)N2CCN(C/C=C/c3ccccc3)CC2)cc1,inactive
24,NC(N)=N/N=C/c1c(Cl)cccc1Cl,inactive
